Compound activity from PubChem.
Compounds with a hit are over-represented: about 6% of the library has one in this group of screens.
D1 PAM: potentiators of human D1 dopamine receptor; 0.036% of 360,000 active; P21728; HEK293 TREx D1 cells, calcium flux, dopamine EC20 potentiation; potentiation, % at 10 µM; AID 504651; in the data active means potentiation above about 30%; further: 0% is about no effect
Target sequence (P21728 whole entry, looked up): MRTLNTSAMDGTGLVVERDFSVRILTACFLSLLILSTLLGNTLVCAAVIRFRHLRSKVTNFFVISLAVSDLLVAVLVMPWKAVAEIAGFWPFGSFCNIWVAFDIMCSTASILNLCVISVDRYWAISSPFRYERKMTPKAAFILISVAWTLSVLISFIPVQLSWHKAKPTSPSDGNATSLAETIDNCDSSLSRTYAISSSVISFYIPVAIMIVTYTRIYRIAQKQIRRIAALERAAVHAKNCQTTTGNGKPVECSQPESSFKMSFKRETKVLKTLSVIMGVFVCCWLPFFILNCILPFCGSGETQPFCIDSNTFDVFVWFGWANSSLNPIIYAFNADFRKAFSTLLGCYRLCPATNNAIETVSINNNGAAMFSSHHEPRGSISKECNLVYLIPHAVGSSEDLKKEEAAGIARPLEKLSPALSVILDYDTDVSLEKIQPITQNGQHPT
D3 ag: activates the human D3 dopamine receptor; 0.58% of 410,000 active; max activation, %; P35462; D3R DiscoveRx beta-arrestin cells, luminescence, 90 min; in the data active means max activation above about 30%; further: 0% is about no effect
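Cells at 1500/well, incubated overnight, then treated with pinned compounds (dopamine as control) for 90 min at 37 degrees C. DiscoveRx reagent added for 30 - 60 minutes at room temperature; luminescence read.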
D1 antag: blocks dopamine activation of the human D1 receptor; HEK293 TREx D1 cells, calcium flux, dopamine EC80; hits give low values; P21728; AID 504652; 3.2% of 360,000 active; activity change, negative = inhibition, % at 10 µM; in the data active means activity change below about -30%; further: on the % scale 0 is the no-effect control and ±100 the full control effect
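Tetracycline-induced HEK293 T-REx cells with force-coupled D1 receptor were loaded with a no-wash calcium dye. Compound was added after a 10 s baseline and read kinetically for 180 s; EC80 dopamine was then added and calcium flux followed another 180 s.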
Chronic BCR inh: inhibitors of chronic active B-cell receptor signaling | 0.05% of 340,000 active | ABC-DLBCL IkBa-CBG/CBR reporter, luminescence ratio, 4 h | AID 493014 | Potency, µM (top dose mostly 46.1 µM), without a hit: top-dose activity change, negative = inhibition, usual class: inhibitors; active means well fitted inhibition curve with a large enough effect in the signal ratio, with a control signal flat, not every such curve was filed as active; inconclusive means small, poorly fitted or top-dose-only effect, or effect the other way, or a change in a side signal; the % refers to the signal ratio;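 further: potency means the concentration at half of the fitted maximal effect; plate controls were basal doxycycline-induced cells for no effect and cells given 10 µM MG132 for full effect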
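Cell line TMD8 (human ABC DLBCL), stably expressing tet-inducible CBG68-IkBa fusion and CBR; IMDM/0.5% FBS; cpd up to 46 uM; dox induction, 4 h, 37C/5% CO2; dual luminescence; green/red ratio; MG132 control.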
DRD3 antagonist: blocks the human D3 dopamine receptor; P35462; D3R cells, DiscoveRx beta-arrestin luminescence, antagonist mode; hits give low values; max response, negative = inhibition, %; 2.5% of 360,000 active; AID 652054; in the data active means max response below about -50%; inconclusive means no clear call, values can overlap the other calls; further: on the % scale 0 is the no-effect control and ±100 the full control effect
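Cells expressing the human receptor were seeded at 1500 cells/well, incubated overnight at 37 degrees C in 5% CO2, then exposed to library compounds with dopamine controls for 90 minutes at 37 degrees C before luminescent detection.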
D1 agonist: human D1 receptor agonism. HEK293 T-REx D1 cells, calcium flux, agonist mode. activation, % at 2 µM. 1% of 360,000 active. AID 504660; in the data active means activation above about 30%; further: 0% is about no effect
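Inducible HEK293 T-REx D1 cells, force-coupled to calcium signalling, were plated at 4000 cells/well with tetracycline and held overnight at 30 C. After no-wash calcium dye loading, compound-evoked calcium rise over 180 s flagged agonists.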
Active calls of the source: *; ? = inconclusive; nt = no result given.

SMILES	D1 PAM	D3 ag	D1 antag	Chronic BCR inh	DRD3 antagonist	D1 agonist
Cn1cc(C(=O)Nc2ccc(F)c(Cl)c2)cn1	1.9	0.4	16.9	?	8.9	2.5
COc1ccccc1Cn1c(CNS(=O)(=O)c2ccc3c(c2)CCCC3)nc2cccnc21	-3.4	-10.2	3.1	nt	nt	3.0
Cc1ccc(C)c(OCCCNCc2ccccc2)c1	4.3	-6.3	-0.9	1.4%	-53.6*	20.1
CCN1C(=O)[C@H]2[C@@H](c3ccc(C)cc3)N3C(=O)N(c4ccc(OC)cc4)C(=O)[C@@]3(CC)[C@H]2C1=O	-4.5	45.5*	5.0	12.9%	0.1	-0.1
CC(=O)c1cccc(NC(=O)c2sc3nc4n(c(=O)c3c2C)CCCC4)c1	0.1	4.5	-15.7	1.5%	18.6	0.3
CCc1ccc(NC(=O)C2CCN(S(=O)(=O)c3cccs3)CC2)cc1	1.1	3.3	-4.4	8.7%	0.5	12.4
Cc1cc(Nc2ccccc2F)n2nc(-c3ccccc3)nc2n1	-1.4	5.2	4.6	nt	nt	1.8
CC(O)c1cccc(-c2ccc(CN3C[C@]4(CO)O[C@@H](CO)C[C@@H]4S3(=O)=O)cc2)c1 (some centres not stated)	nt	44.6*	nt	?	3.1	nt
CCCn1nc(C(=O)NCc2ccccn2)c2ccccc2c1=O	-22.9	-0.9	-38.9*	?	15.7	1.7
COc1ccc(C(CNC(=O)c2cccc(S(=O)(=O)Nc3ccc(F)cc3)c2)N2CCCCC2)cc1 (configuration not stated)	nt	-24.0	nt	nt	-72.3*	nt
CN1CCN(C2Cc3ccccc3Sc3ccc(Cl)cc32)CC1 (configuration not stated)	-5.6	0.0	-105.2*	?	-0.1	7.2
CCCCOc1ccc(S(=O)(=O)NC(=O)C2(C)CCN2C(=O)Cc2ccccc2Cl)cc1 (configuration not stated)	nt	-19.9	nt	nt	-8.3	nt
O=C(CSc1ncnc2c1oc1ccccc12)OCc1ccccc1	5.7	30.3*	-5.9	9.2%	11.2	12.1
C[C@@H]1CN([C@@H](C)CO)C(=O)CCCn2nncc2CO[C@H]1CN(C)S(=O)(=O)c1ccc(F)cc1	nt	-0.2	nt	nt	2.1	nt
COc1ccc(OC)c(NC(=O)c2nc(SCc3ccccc3F)ncc2Cl)c1	6.0	-11.9	-1.7	nt	nt	0.6
CC(=O)Nc1ccc(S(=O)(=O)NCc2cn3c(C)csc3n2)cc1	-0.3	-0.5	-8.1	2.3%	-68.9*	1.2
CCOC(=O)C1=C(CC)OC(N)=C(C#N)C1c1ccc(OC)c(OC)c1OC (configuration not stated)	-6.5	-16.1	-31.8*	-12.2%	14.5	0.3
CCOC(=O)C(=CNc1cc(C)ccc1C)C(=O)OCC	7.8	19.4	12.5	-1.7%	113.4	2.5
COc1cccc(N2CCN(c3c4c(nc5nncn35)CCC4)CC2)c1	0.7	8.8	0.2	nt	nt	1.9
Cc1ccc(-n2ncc(C(=O)NCCN3CCCC3)c2C2CCN(C(=O)OC(C)(C)C)CC2)cc1	-5.7	-15.4	-20.9	nt	nt	21.2
CCc1ccc(-c2cn3nc(CC)sc3n2)cc1	0.2	-11.1	-5.1	nt	nt	4.5
CCCCC(O)c1ccccc1 (configuration not stated)	nt	0.5	nt	nt	nt	nt
C=CCn1c(SCC(=O)NC2CC2)nc2sc(CC)cc2c1=O	-1.7	4.0	-16.0	-1.0%	10.5	1.7
CNC(=O)CSc1nnc(-c2cnccn2)n1C	5.1	-1.0	-14.7	-11.0%	-2.4	1.1
COc1cc(NC(=O)CC(C)n2nc(C)cc2C)cc(OC)c1 (configuration not stated)	-3.2	0.4	8.7	nt	nt	5.3
SMILES	D1 PAM	D3 ag	D1 antag	Chronic BCR inh	DRD3 antagonist	D1 agonist
Cc1ccc(S(=O)(=O)NC(=O)C2(C)CCN2C(=O)CCc2ccc(Cl)cc2Cl)cc1 (configuration not stated)	nt	-8.2	nt	nt	?	nt
CS(=O)(=O)Nc1ccc(C2=NN(C(=O)c3ccccc3)C(c3cccs3)C2)cc1 (configuration not stated)	-9.4	2.7	-34.3*	-12.2%	-4.0	-1.3
Cc1[nH]c2ccccc2c(=O)c1C(=O)/C=C/c1ccccc1	1.3	-5.2	1.9	?	?	0.6
Cc1cc(/C=N/NC(=O)C(O)(c2ccccc2)c2ccccc2)c(C)n1-c1cccc(C(=O)O)c1	-4.8	-16.6	-30.7*	1.7%	0.9	2.1
COc1ccccc1OCCOCCOc1ccc(C)cc1[N+](=O)[O-]	-4.5	0.2	-5.5	-2.5%	6.7	2.7
Cc1c(OCC(=O)NCC2CCC(C(=O)O)CC2)ccc2c(-c3ccccc3)cc(=O)oc12 (configuration not stated)	-0.5	-21.6	10.4	?	-21.3	1.8
COc1cc(NC(=O)Nc2nc(C(N)C3CCCCC3)cs2)cc(OC)c1OC (configuration not stated)	nt	-7.7	nt	nt	13.9	nt
COc1cc(-c2nc(-c3ccc(NC(=O)c4ccc(Br)o4)cc3)no2)cc(OC)c1OC	-0.8	105.4*	0.5	?	39.4	2.8
CC(=O)c1ccc(OC2(C)CCN(Cc3ccc(C)cc3)C2)cc1 (configuration not stated)	nt	-10.9	nt	nt	-101.9*	nt
CC(Oc1ccc(Br)cc1)C(=O)Nc1ccncc1 (configuration not stated)	-14.9	2.9	-27.3	-0.5%	14.2	29.1
O=C(Nc1cc(C(F)(F)F)ccc1Cl)c1cnn(-c2ccccc2)c1-n1cccc1	1.1	55.4*	3.1	nt	nt	9.5
Cc1cc(C)nc(/N=C(\N)Nc2cccc(OCc3ccccc3)c2)n1	-15.0	-0.2	-54.9*	?	18.0	66.1*
Cc1oc(-c2ccccc2Cl)nc1Cn1c(SCc2cccc(F)c2)nc2cccnc21	4.3	43.8*	7.2	nt	nt	13.2
O=C(COc1ccccc1)N1CCN(c2ccccc2)CC1	-2.7	2.4	-34.6*	5.4%	1.3	3.5
CN(C)CCCN(C(=O)CCOc1ccccc1)c1nc2c(F)cccc2s1	1.6	-14.0	4.8	?	-98.8*	8.8
C=CCN1CCN(C(CC(C)C)c2nnnn2CCOC)CC1 (configuration not stated)	3.2	-11.5	-7.5	1.7%	24.0	2.2
CCN(CC(=O)Nc1ccc2c(c1)OCCO2)C(=O)/C=C/c1cc(Br)ccc1OC	nt	-3.4	nt	nt	40.7	nt
